# Test results taken from the supplement of paper PMC12669032.
# Test system: Bacteroides dorei
# Assay: growth AUC relative to DMSO control (median of replicates) (fraction); higher = more growth (less inhibition), active = hit call of the paper
# Conditions: 20 µM; 24 h;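 active = AUC reduced over 20% with Padj below 0.05 in at least 2 of 3 replicates; inactive = otherwise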
# Outline: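 Gut bacterial monocultures were grown anaerobically at 37 °C in mGAM, starting at OD600 0.05, with 20 µM compound (1% DMSO) in round-bottom 96-well plates under pierced gas-permeable seals. OD600 was read hourly for 24 h. Area under the growth curve (minimum OD set to 0) was normalised to the plate median of DMSO controls, or to row and column medians on the industrial chemical plate. The value is the median of three biological replicates grown on separate days.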
row,SMILES,growth AUC
1,C=CCOC(Cn1ccnc1)c1ccc(Cl)cc1Cl.O=S(=O)(O)O (centres undefined),1 (inactive)
2,c1ccc(-c2ccccc2)cc1,0.967 (inactive)
3,CCOC(=O)C(SP(=S)(OC)OC)c1ccccc1 (centres undefined),0.973 (inactive)
4,Nc1nc(N)nc(Cl)n1,1.01 (inactive)
5,NC(=O)/N=C1/SCCN1Cc1ccc(Cl)nc1,0.979 (inactive)
6,CON(C)C(=O)Nc1ccc(Br)c(Cl)c1,1.08 (inactive)
7,CC(C)C(C(=O)OC(C#N)c1cccc(Oc2ccccc2)c1)c1ccc(OC(F)F)cc1 (centres undefined),1.02 (inactive)
8,O=[N+]([O-])c1c(Cl)c(Cl)cc(Cl)c1Cl,1.01 (inactive)
9,Clc1ccc(C2(Cn3cncn3)CC(Br)CO2)c(Cl)c1 (centres undefined),0.955 (inactive)
10,CC(C)N1C(=O)N(c2ccccc2)CSC1=NC(C)(C)C,0.946 (inactive)
11,CNC1=C(c2cccc(C(F)(F)F)c2)C(=O)C(c2ccccc2)O1 (centres undefined),1.01 (inactive)
12,CCOP(=S)(OCC)Oc1cc(C)nc(C(C)C)n1,1.03 (inactive)
13,CCOP(=S)(OCC)SCS(=O)(=O)C(C)(C)C,0.994 (inactive)
14,COc1nc(C)nc(NC(=O)NS(=O)(=O)c2ccccc2Cl)n1,0.99 (inactive)
15,CCOP(=S)(OCC)Oc1cnccn1,1.01 (inactive)
16,O=c1[nH]c2c(c(=O)n1C1CCCCC1)CCC2,0.957 (inactive)
17,COC[C@H](C)N(C(=O)CCl)c1c(C)csc1C,0.951 (inactive)
18,CC(C)N(C(=O)CCl)c1ccccc1,1.01 (inactive)
19,ClC1=C(Cl)C2(Cl)C(CBr)CC1(Cl)C2(Cl)Cl (centres undefined),0.999 (inactive)
20,COC(=O)COc1cc(Cl)c(Cl)cc1Cl,1 (inactive)

row,SMILES,growth AUC
1,COP(=S)(OC)Oc1ccc([N+](=O)[O-])c(C)c1,0.984 (inactive)
2,COC(=O)C(C)N(C(=O)c1ccco1)c1c(C)cccc1C (centres undefined),0.85 (inactive)
3,Cc1ccc(N(SC(F)(Cl)Cl)S(=O)(=O)N(C)C)cc1,1.04 (inactive)
4,CCOC(=O)CC(SP(=O)(OC)OC)C(=O)OCC (centres undefined),0.919 (inactive)
5,COc1cc(OC)nc(NC(=O)NS(=O)(=O)c2ncccc2C(F)(F)F)n1,0.991 (inactive)
6,c1ccc2c(c1)cc1ccc3cccc4ccc2c1c34,0.956 (inactive)
7,CS(=O)(=O)c1cc(C(F)(F)F)ccc1C(=O)c1cnoc1C1CC1,1.02 (inactive)
8,O=C(NC(=O)c1c(F)cccc1F)Nc1ccc(CO/N=C(\c2ccc(Cl)cc2)C2CC2)cc1,1.01 (inactive)
9,CNC(=O)Oc1cc(C)c(S(C)(=O)=O)c(C)c1,0.995 (inactive)
10,O=C(O)c1ccc(=O)[nH]c1,1.02 (inactive)
11,N#Cc1c[nH]cc1-c1cccc(Cl)c1Cl,0.871 (inactive)
12,CCOP(=S)(OCC)SCS(=O)CC (centres undefined),1.01 (inactive)
13,CNC(=O)O/N=C/C(C)(C)S(C)(=O)=O,1.02 (inactive)
14,COc1nc(NC(C)C)nc(NC(C)C)n1,0.994 (inactive)
15,CC(=O)O.CC(=O)O.CC(=O)O.NC(N)=NCCCCCCCCNCCCCCCCCN=C(N)N,0.0196 (active)
16,OCC1C(CO)C2(Cl)C(Cl)=C(Cl)C1(Cl)C2(Cl)Cl (centres undefined),0.859 (inactive)
17,Nc1cc(Cl)cc(C(=O)O)c1Cl,1.04 (inactive)
18,N#Cc1nn(-c2c(Cl)cc(C(F)(F)F)cc2Cl)c(N)c1S(=O)C(F)(F)F (centres undefined),0.897 (inactive)
19,O=[N+]([O-])c1ccccc1,0.97 (inactive)
